# Screen size: about 5,500 compounds; about 2,000 (36%) were called active. Another 18% or so got no clear call; they are omitted. The list shows a part of the results. A number with no mark means an inactive call. Cut-off read from the data, not from the text of the source: active = normalized growth mostly below about 0.91 (no sharp cut-off); inconclusive = no clear call, values can overlap the other calls; inactive = mostly above about 0.92.
# Experiment: chemical genetic growth profiling, strain panel (AID 1159580);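 note: tested at 20 µM; growth read once vehicle control cultures reached saturation at 30 °C; 1 = growth at the plate median or of vehicle wells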
# Settings: S. cerevisiae deletion strains, growth OD
# [1] = locus YAR019C, strain CDC15, stronger effect = lower value
# [2] = locus YBL105C, strain PKC1, stronger effect = lower value
# [3] = locus YBR135W, strain CKS1, stronger effect = lower value
# [4] = locus YBR136W, strain MEC1, stronger effect = lower value
# [5] = locus YBR160W, strain CDC28, stronger effect = lower value
# [6] = locus YDL017W, strain CDC7, stronger effect = lower value
# [7] = locus YDL028C, strain MPS1, stronger effect = lower value
# [8] = locus YDL101C, strain DUN1, stronger effect = lower value
# [9] = locus YDL108W, strain KIN28, stronger effect = lower value
# [10] = locus YDL132W, strain cdc53, stronger effect = lower value
# [11] = locus YDL214C, strain PRR2, stronger effect = lower value
# [12] = locus YDR052C, strain DBF4, stronger effect = lower value
# [13] = locus YDR226W, strain ADK1, stronger effect = lower value
# [14] = locus YDR477W, strain SNF1, stronger effect = lower value
# [15] = locus YER123W, strain YCK3, stronger effect = lower value
# [16] = locus YER133W, strain GLC7, stronger effect = lower value
# [17] = locus YFL009W, strain cdc4, stronger effect = lower value
# [18] = locus YFL029C, strain CAK1, stronger effect = lower value
# [19] = locus YFR003C, strain YPI1, stronger effect = lower value
# [20] = locus YFR019W, strain FAB1, stronger effect = lower value
# [21] = locus YFR028C, strain CDC14, stronger effect = lower value
# [22] = locus YGR040W, strain KSS1, stronger effect = lower value
# [23] = locus YGR052W, strain FMP48, stronger effect = lower value
# [24] = locus YGR092W, strain DBF2, stronger effect = lower value
# [25] = locus YHR030C, strain SLT2, stronger effect = lower value
# [26] = locus YHR079C, strain IRE1, stronger effect = lower value
# [27] = locus YHR082C, strain KSP1, stronger effect = lower value
# [28] = locus YHR205W, strain SCH9, stronger effect = lower value
# [29] = locus YIL147C, strain SLN1, stronger effect = lower value
# [30] = locus YJL095W, strain BCK1, stronger effect = lower value
# [31] = locus YJL157C, strain FAR1, stronger effect = lower value
# [32] = locus YJR016C, strain ILV3, stronger effect = lower value
# [33] = locus YJR066W, strain TOR1 (second series), stronger effect = lower value
# [34] = locus YJR066W, strain TOR1, stronger effect = lower value
# [35] = locus YKL048C, strain ELM1, stronger effect = lower value
# [36] = locus YKL067W, strain YNK1, stronger effect = lower value
# [37] = locus YKL101W, strain HSL1, stronger effect = lower value
# [38] = locus YKL193C, strain SDS22, stronger effect = lower value
# [39] = locus YKL203C, strain TOR2, stronger effect = lower value
# [40] = locus YLR113W, strain HOG1, stronger effect = lower value
# [41] = locus YLR133W, strain CKI1, stronger effect = lower value
# [42] = locus YLR403W, strain SFP1, stronger effect = lower value
# [43] = locus YML070W, strain DAK1, stronger effect = lower value
# [44] = locus YMR001C, strain CDC5, stronger effect = lower value
# [45] = locus YMR205C, strain PFK2 (second series), stronger effect = lower value
# [46] = locus YMR277W, strain FCP1, stronger effect = lower value
# [47] = locus YNL006W, strain LST8, stronger effect = lower value
# [48] = locus YNL020C, strain ARK1, stronger effect = lower value
# [49] = locus YNL161W, strain CBK1, stronger effect = lower value
# [50] = locus YNL183C, strain NPR1, stronger effect = lower value
# [51] = locus YNL207W, strain RIO2, stronger effect = lower value
# [52] = locus YNL222W, strain SSU72, stronger effect = lower value
# [53] = locus YNL307C, strain MCK1 (second series), stronger effect = lower value
# [54] = locus YOL078W, strain AVO1, stronger effect = lower value
# [55] = locus YOL136C, strain PFK27, stronger effect = lower value
# [56] = locus YOR061W, strain CKA2, stronger effect = lower value
# [57] = locus YOR119C, strain RIO1, stronger effect = lower value
# [58] = locus YOR231W, strain MKK1, stronger effect = lower value
# [59] = locus YOR329C, strain SCD5, stronger effect = lower value
# [60] = locus YPL031C, strain PHO85, stronger effect = lower value
# [61] = locus YPL153C, strain RAD53, stronger effect = lower value
# [62] = locus YPL204W, strain HRR25, stronger effect = lower value
# [63] = locus YPL209C, strain IPL1, stronger effect = lower value
# [64] = locus YPL256C, strain CLN2, stronger effect = lower value
# [65] = locus YPR025C, strain CCL1, stronger effect = lower value
# [66] = locus YPR111W, strain DBF20, stronger effect = lower value
# [67] = strain NNK1, stronger effect = lower value
# [68] = strain TSCII, stronger effect = lower value
smiles,measurement,setting,value
COc1ccc(OC)c2nc3c(nc12)C(=O)c1ccccc1-3,normalized growth,[1],0.97
same,normalized growth,[2],0.969
same,normalized growth,[3],0.974
same,normalized growth,[4],0.974
same,normalized growth,[5],0.974
same,normalized growth,[6],0.968
same,normalized growth,[7],0.984
same,normalized growth,[8],0.953
same,normalized growth,[9],0.972
same,normalized growth,[10],0.972
same,normalized growth,[11],0.997
same,normalized growth,[12],0.971
same,normalized growth,"locus YDR054C, strain cdc34, stronger effect = lower value",0.957
same,normalized growth,[13],0.979
same,normalized growth,[14],0.971
same,normalized growth,[15],0.942
same,normalized growth,[16],0.988
same,normalized growth,[17],0.978
same,normalized growth,[18],0.969
same,normalized growth,[19],0.974
same,normalized growth,[20],0.974
same,normalized growth,[21],0.981
same,normalized growth,[22],0.973
same,normalized growth,[23],1
same,normalized growth,[24],0.837
same,normalized growth,[25],0.914
same,normalized growth,[26],0.863
same,normalized growth,[27],1.05
same,normalized growth,[28],0.965
same,normalized growth,[29],0.979
same,normalized growth,[30],0.91
same,normalized growth,"locus YJL128C, strain PBS2, stronger effect = lower value",0.956
same,normalized growth,[31],0.958
same,normalized growth,[32],0.977
same,normalized growth,[33],0.947
same,normalized growth,[34],1
same,normalized growth,[35],0.953
same,normalized growth,[36],0.989
same,normalized growth,[37],0.985
same,normalized growth,[38],0.975
same,normalized growth,[39],1
same,normalized growth,[40],0.899
same,normalized growth,[41],0.967
same,normalized growth,[42],0.932
same,normalized growth,[43],0.979
same,normalized growth,[44],0.971
same,normalized growth,[45],0.996
same,normalized growth,[46],0.976
same,normalized growth,[47],0.973
same,normalized growth,[48],0.94
same,normalized growth,[49],0.958
same,normalized growth,[50],0.99
same,normalized growth,[51],0.971
same,normalized growth,[52],0.974
same,normalized growth,[53],0.945
same,normalized growth,[54],0.975
same,normalized growth,[55],0.958
same,normalized growth,[56],0.938
same,normalized growth,[57],1.05
same,normalized growth,[58],0.902
same,normalized growth,[59],0.966
same,normalized growth,[60],0.935
same,normalized growth,[61],0.929
same,normalized growth,[62],0.94
same,normalized growth,[63],0.96
same,normalized growth,[64],0.902
same,normalized growth,[65],0.979
same,normalized growth,"locus YPR106W, strain ISR1, stronger effect = lower value",0.98
same,normalized growth,[66],0.968
same,normalized growth,[67],0.98
same,normalized growth,[68],0.968
Cc1ccc2nc3c(nc2c1)-c1ccccc1C3=O,normalized growth,[1],0.916
same,normalized growth,[2],0.925
same,normalized growth,[3],0.929
same,normalized growth,[4],0.93
same,normalized growth,[5],0.931
same,normalized growth,[6],0.926
same,normalized growth,[7],0.937
same,normalized growth,[8],0.716 (active)
same,normalized growth,[9],0.938
same,normalized growth,[10],0.932
same,normalized growth,[11],0.247 (active)
same,normalized growth,[12],0.861 (active)
same,normalized growth,[13],0.958
same,normalized growth,[14],0.279 (active)
same,normalized growth,[15],0.217 (active)
same,normalized growth,[16],0.339 (active)
same,normalized growth,[17],0.925
same,normalized growth,[18],0.9
same,normalized growth,[19],0.927
same,normalized growth,[20],0.281 (active)
same,normalized growth,[21],0.922
same,normalized growth,[22],0.3 (active)
same,normalized growth,[23],0.255 (active)
same,normalized growth,[24],0.15 (active)
same,normalized growth,[25],0.208 (active)
same,normalized growth,[26],0.209 (active)
same,normalized growth,[27],0.261 (active)
same,normalized growth,[28],0.391 (active)
same,normalized growth,[29],0.935
same,normalized growth,[30],0.227 (active)
same,normalized growth,[31],0.21 (active)
same,normalized growth,[32],0.935
same,normalized growth,[33],0.259 (active)
same,normalized growth,[34],0.225 (active)
same,normalized growth,[35],0.309 (active)
same,normalized growth,[36],0.235 (active)
same,normalized growth,[37],0.264 (active)
same,normalized growth,[38],0.919
same,normalized growth,[39],0.275 (active)
same,normalized growth,[40],0.288 (active)
same,normalized growth,[41],0.224 (active)
same,normalized growth,[42],0.181 (active)
same,normalized growth,[43],0.243 (active)
same,normalized growth,[44],0.908
same,normalized growth,[45],0.261 (active)
same,normalized growth,[46],0.922
same,normalized growth,[47],0.929
same,normalized growth,[48],0.196 (active)
same,normalized growth,[49],0.903
same,normalized growth,[50],0.259 (active)
same,normalized growth,[51],0.909
same,normalized growth,[52],0.923
same,normalized growth,[53],0.199 (active)
same,normalized growth,[54],0.903
same,normalized growth,[55],0.226 (active)
same,normalized growth,[56],0.205 (active)
same,normalized growth,[57],0.29 (active)
same,normalized growth,[58],0.246 (active)
same,normalized growth,[59],0.92
same,normalized growth,[60],0.278 (active)
same,normalized growth,[61],0.265 (active)
same,normalized growth,[62],0.263 (active)
same,normalized growth,[63],0.92
same,normalized growth,[64],0.277 (active)
same,normalized growth,[65],0.929
same,normalized growth,[66],0.886
same,normalized growth,[67],0.8 (active)
same,normalized growth,[68],0.874 (active)
